Test results taken from PubChem BioAssay AID1159580 (chemical genetic matrix, 2015).
The whole screen tested about 5,500 compounds, of which about 2,000 (36%) were called active. About 18% were inconclusive and are not listed. No stated cut-off is given here; in the data, active means normalized growth mostly below about 0.91 (no sharp cut-off); inconclusive means no clear call, values can overlap the other calls; inactive means mostly above about 0.92. Some of the results follow.

Test: chemical genetic growth profiling, strain panel (AID 1159580);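 further: tested at 20 µM; growth read once vehicle control cultures reached saturation at 30 °C; 1 = growth at the plate median or of vehicle wells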
Details: S. cerevisiae deletion strains, growth OD
[1] = locus YAL040C, strain CLN3, stronger effect = lower value
[2] = locus YCL061C, strain MRC1 (second series), stronger effect = lower value
[3] = locus YDR363W, strain ESC2, stronger effect = lower value
[4] = locus YER002W, strain NOP16, stronger effect = lower value
[5] = locus YMR307W, strain GAS1, stronger effect = lower value
[6] = locus YNL175C, strain NOP13, stronger effect = lower value
[7] = locus YNL197C, strain WHI3, stronger effect = lower value
[8] = locus YNL224C, strain SQS1, stronger effect = lower value
[9] = locus YOR083W, strain WHI5 (second series), stronger effect = lower value
[10] = locus YPL055C, strain LGE1, stronger effect = lower value
[11] = locus YPL241C, strain CIN2, stronger effect = lower value

Measured: normalized growth

CN1CC(C(=O)NC2(C)OC3(O)C4CCCN4C(=O)C(Cc4ccccc4)N3C2=O)CC2c3cccc4[nH]cc(c34)CC21 (stereo not drawn)
inactive: [1] 0.995 | [2] 0.992 | locus YDR150W, strain NUM1, stronger effect = lower value 0.99 | [3] 0.974 | [4] 0.988 | locus YMR263W, strain SAP30, stronger effect = lower value 0.987 | [5] 0.965 | locus YNL128W, strain TEP1, stronger effect = lower value 0.994 | [6] 1.01 | [7] 0.985 | [8] 1 | [9] 0.98 | [10] 0.905 | [11] 0.995

CC(C)[C@@]1(NC(=O)[C@@H]2C[C@@H]3c4cccc5[nH]cc(c45)C[C@H]3N(C)C2)O[C@@]2(O)[C@@H]3CCCN3C(=O)[C@H](Cc3ccccc3)N2C1=O
inactive: locus YAL013W, strain DEP1, stronger effect = lower value 0.941 | [1] 0.972 | [2] 0.974 | [3] 0.945 | [4] 0.981 | locus YGR078C, strain PAC10, stronger effect = lower value 0.996 | [5] 0.985 | [6] 0.987 | [7] 1.02 | [8] 1 | locus YNL322C, strain KRE1, stronger effect = lower value 0.924 | [9] 1 | [10] 0.91 | [11] 0.985
